Measured values reported in PubChem BioAssay (NCI).
About 83,000 compounds went through this panel and 20% of them were active in at least one assay; those are over-represented in the sample as a whole.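 How to read the values: 0–100, growth inhibition (40 = 60% inhibited); 0, no net growth; -100 to 0, cell death (-40 = 40% of starting cells died; -100 = all dead).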 Unmarked numbers belong to inactive results. Calls of active or inactive are those of the source. The calls were made as follows: active = growth percent below 10; inactive = the rest.

How the values were obtained:
Test in all cases: NCI-60 one-dose screen, 48 h (100 = growth as untreated, 0 = no growth, -100 = all killed)
Conditions in all cases: 10 µM unless noted
HCT-15 colon = test system: HCT-15 colon
HT29 colon = test system: HT29 colon
SNB-75 CNS = test system: SNB-75 CNS
SNB-19 CNS = test system: SNB-19 CNS
U251 CNS = test system: U251 CNS
PC-3 prostate = test system: PC-3 prostate
SK-MEL-5 melanoma = test system: SK-MEL-5 melanoma
UACC-62 melanoma = test system: UACC-62 melanoma
LOX IMVI melanoma = test system: LOX IMVI melanoma
SK-MEL-28 melanoma = test system: SK-MEL-28 melanoma

SMILES	growth (HCT-15 colon)	growth (HT29 colon)	growth (SNB-75 CNS)	growth (SNB-19 CNS)	growth (U251 CNS)	growth (PC-3 prostate)	growth (SK-MEL-5 melanoma)	growth (UACC-62 melanoma)	growth (LOX IMVI melanoma)	growth (SK-MEL-28 melanoma)
COc1cc(CN(c2ccc(Cl)cc2)C2OC(=O)c3ccccc32)cc(OC)c1OC (configuration not stated)	38.2%	17.9%	68.6%	74.1%	36%	62.6%	73%	45.6%	44.9%	67.3%
COc1ccc(/C=C/C(=O)/C=C(/C=C/c2ccc(OC)c(OC)c2OC)OB(F)F)c(OC)c1OC	9.58% (active)	13.9%	94.5%	57.1%	4.99% (active)	29.1%	36.8%	35.4%	-5.79% (active)	41%
CC1=C2C(=C[C@@](C)(CO)[C@@H]2OC(=O)N(C)CCN(C)C(=O)OC(C)(C)C)C(=O)[C@](C)(O)C12CC2	21%	6.33% (active)	79.9%	72.3%	22.6%	47.7%	76.7%	84.2%	61.8%	82.3%
COc1cc([C@@H]2c3cc4c(cc3C(OC3O[C@@H]5COC(C)O[C@H]5[C@H](O)[C@H]3O)C3COC(=O)[C@@H]32)OCO4)cc(OC)c1O (some centres not stated)	73.1%	64.5%	31.2%	27.4%	13.5%	63.3%	17.4%	33.7%	12%	61.4%
O=C(O)c1cccc2oc(-c3ccccc3O)nc12	34.1%	36.1%	74.7%	67.8%	45.6%	47.8%	58.1%	65%	4.75% (active)	77.9%
Cc1nc(N)nc(SCc2ccccc2)c1Br	102%	92.8%	87.3%	99.3%	85.4%	83.8%	88.4%	75.8%	95.7%	106%
Cl[C@@H]1CCO[C@H](c2cc3ccccc3c3ccccc23)C1	96.9%	98.8%	103%	91.7%	90.6%	92.8%	93%	85.2%	97.6%	104%
COc1ccc(/C=C/C(=O)c2ccc(NC(=O)CSc3nnc(-c4cc(OC)c(OC)c(OC)c4)o3)cc2)cc1	-79.6% (active)	-80.9% (active)	-89.7% (active)	-48.7% (active)	-90.1% (active)	-34.7% (active)	-84.2% (active)	-46.3% (active)	-69.4% (active)	-21% (active)
CC(C)CNCC(O)COc1ccc(C(C)(C)c2ccc(OCC(O)CNCC(C)C)cc2)cc1 (configuration not stated)	20.1%	-8.67% (active)	63.9%	51.7%	-5.63% (active)	47.4%	-95% (active)	-65.2% (active)	-79.9% (active)	-60.5% (active)
C/C(=N/NC(=O)Cn1c2ccccc2c2ccncc21)c1cccs1	99.8%	89.5%	104%	94.9%	97.5%	99.2%	99.4%	95.8%	104%	108%
COc1ccc2c(c1)nnn1c3ncccc3c(N=O)c21	-33.2% (active)	-48.8% (active)	-23.3% (active)	-4.29% (active)	-64.4% (active)	9.89% (active)	36%	-76.8% (active)	–	16.2%
ClC1c2ccccc2CCc2ccccc21	88.2%	74.1%	81.6%	111%	96.6%	83.5%	96.7%	98.5%	–	112%
CS(=O)(=O)OCC(COS(C)(=O)=O)C(c1ccccc1)c1ccccc1	108%	100%	96.2%	105%	107%	97.2%	107%	90.3%	–	114%
CCCc1nn2c(CCC(=O)c3nc4ccc([N+](=O)[O-])cc4[nH]3)nnc2s1	100%	106%	97.2%	109%	108%	100%	119%	98.7%	–	103%
Clc1ccc2c(c1)nnn1c3ncccc3c(Br)c21	101%	93.8%	-3.76% (active)	89%	59.4%	78.6%	77.3%	58.3%	–	109%
CN1CCN(Cn2nc(-c3cc(Cl)cc(Cl)c3Cl)n(/N=C/c3ccc(Cl)cc3)c2=S)CC1	93.5%	117%	107%	96.6%	93.1%	82.4%	92.3%	90%	–	111%
COc1cccc(-c2nc3sccn3c2-c2ccnc(NCCNC(=O)Nc3cccc(C(F)(F)F)c3)n2)c1	45.9%	44.1%	71.8%	74.8%	58.1%	32.9%	51.5%	50.5%	–	78.4%
COc1cc(/C=C2/Oc3cc4occc4c(OC)c3C2=O)ccc1OCC(=O)Nc1ccncc1	112%	104%	96.5%	106%	108%	95.5%	100%	93.5%	–	117%
CCNc1cc(S(=O)(=O)O)ccc1C	105%	102%	99.4%	104%	98.3%	90.5%	102%	105%	–	108%
CCOC(=O)C1CN(Cc2ccccc2)C(=O)C1=O (configuration not stated)	86.2%	115%	76.1%	101%	111%	91.8%	106%	103%	–	101%
Cc1ncc(CO)c(C(=O)O)c1O	105%	89.1%	93.4%	107%	98.8%	88.5%	103%	97%	–	102%
COc1ccc2c(c1)C(=O)/C(=C/c1cccc(OCC(=O)c3ccccc3)c1)O2	31.8%	-15.7% (active)	-8.04% (active)	99.1%	41.5%	-43.4% (active)	50.2%	67%	–	-11.1% (active)
Cc1cn(-c2nc3c(c(NCc4ccccc4)n2)COCC3)c2cccc(C(N)=O)c12	81.9% [0.5 µM]	63.4% [0.5 µM]	107% [0.5 µM]	97.4% [0.5 µM]	93.5% [0.5 µM]	83.8% [0.5 µM]	-20.3% [0.5 µM] (active)	44.3% [0.5 µM]	–	96.5% [0.5 µM]
CN[C@@H](CCCNC(N)=NC/C=C(/C)CCC=C(C)C)C(=O)N(C)[C@@H](CCCNC(N)=NCC=C(C)C)C(=O)N[C@H](C)[C@H](OS(=O)(=O)O)c1ccc(OS(=O)(=O)O)c(COS(=O)(=O)O)c1	113%	86.2%	98.6%	101%	98.4%	89.5%	99.6%	93.8%	–	107%
CCc1c2cc(Cl)ccc2n2cc(Cc3ccccc3)[nH]c(=O)c12	98.9%	110%	96.9%	104%	99.5%	97.4%	104%	98.2%	–	107%
COc1ccc(Cn2cc3c(c2-c2cc(OC)c(OC)c(OC)c2)CCc2c(CO)noc2-3)cc1	17.6%	8.14% (active)	40%	30.2%	11.2%	26.5%	5.04% (active)	12.7%	–	54%
COc1ccc(/C(Cl)=N/N=C(\Cl)c2cc(OC)c(OC)c(OC)c2)cc1OC(C)=O	100%	79.2%	78.7%	92.3%	89.6%	74.8%	94.8%	93.9%	–	110%
C=C1C(=O)O[C@H]2[C@H]1CC/C(COC(=O)c1ccc(Br)cc1)=C\CC[C@@]1(C)O[C@@H]21	-26.3% (active)	-51.8% (active)	56%	24%	4.28% (active)	20.3%	8.33% (active)	-52.4% (active)	–	-27% (active)
